Experimental data taken from PubChem BioAssay (NCI).
This is part of a sample that, as a whole, favours compounds with a hit. Of some 79,000 tested, about 15% had one in any assay. Cut-off read from the data, not from the text of the source: active = growth inhibition above about 70%; inactive = the rest.

What was measured:
[1] = NCI Yeast Anticancer Drug Screen. Data for the rad50 strain (AID 155);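 note: 0% = growth of vehicle-only cultures of the same strain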; conditions: S. cerevisiae rad50 strain growth inhibition; at 50.0 µM; stronger effect = higher value
Summary of the method: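 Relative growth inhibition (compound vs vehicle) was measured in yeast with a defined repair-gene alteration.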

[2] = NCI Yeast Anticancer Drug Screen. Data for the mec2-1 strain (AID 157); conditions: S. cerevisiae mec2-1 strain, at 50.0 µM, stronger effect = higher value
Summary of the method: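 Each compound was tested on mec2-1 yeast, a strain altered in DNA damage repair or cell cycle control. Growth inhibition is reported relative to vehicle.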

[3] = NCI Yeast Anticancer Drug Screen. Data for the sgs1 mgt1 strain (AID 161);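 note: 0% = growth of cultures given vehicle only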; conditions: S. cerevisiae sgs1 mgt1 strain, at 50.0 µM, stronger effect = higher value
Summary of the method: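 Test agents were incubated with a DNA-repair-mutant yeast strain. Growth was then read and compared against vehicle-treated controls.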

[4] = NCI Yeast Anticancer Drug Screen. Data for the cln2 rad14 strain (AID 165);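 note: 0% = growth equal to vehicle treated cultures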; conditions: S. cerevisiae cln2 rad14 strain, at 50.0 µM, stronger effect = higher value
Summary of the method: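 Test compounds were added to cln2 rad14 yeast cultures; inhibition of growth was then determined by comparison with vehicle treatment.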

[5] = NCI Yeast Anticancer Drug Screen. Data for the bub3 strain (AID 167); conditions: S. cerevisiae bub3 mutant strain, at 50.0 µM, stronger effect = higher value
Summary of the method: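 Screening used yeast with an engineered genetic alteration affecting cell cycle control. Compound-exposed cultures were compared with vehicle cultures, and reduced growth was taken as inhibition.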

[6] = NCI Yeast Anticancer Drug Screen. Data for the mlh1 rad18 strain (AID 175); conditions: S. cerevisiae mlh1 rad18 strain growth inhibition; at 50.0 µM; stronger effect = higher value
Summary of the method: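 Inhibition values reflect reduced growth of mutant yeast versus vehicle-treated controls following compound exposure; the mutations affect DNA damage repair.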

Measured: growth inhibition

CN(N=O)C(=O)NCc1ccc(Cl)cc1
inactive: [1] -0.1% | [2] 15.8% | [3] 17.6% | [4] 12.4% | [5] 8.05% | [6] 1.15%

C=CC(C)Cc1ccccc1 (stereo unspecified)
inactive: [1] 2% | [2] 1.05% | [3] 7.85% | [4] 24.1% | [5] 31.5% | [6] 25.2%

Cc1ccsc1/C=N/Nc1nc2ccccc2s1
inactive: [1] 1.7% | [2] -1.5% | [3] 13.7% | [4] 9.2% | [5] -2.15% | [6] 11.3%

CN(C)C=Nc1cc2c(cc1Br)-c1ccccc1C2=O
inactive: [1] 3.05% | [2] 10.3% | [3] 4.4% | [4] -0.45% | [5] 2% | [6] -15.7%

O=C(O)c1ccc(F)cc1C(=O)O
inactive: [1] 5.5% | [2] 6% | [3] 4.75% | [4] 5.25% | [5] 3.2% | [6] 1.45%

Cc1ccc(N/N=c2\c3nc4ccccc4nc2n(-c2ccccc2C)c(=S)n3-c2ccc(C)cc2)cc1
inactive: [1] -19.6% | [2] -14.3% | [3] 1.15% | [4] -18.7% | [5] 0.8% | [6] -29.5%

CCOC(=O)Cc1cc(Cl)c2ccc(Cl)cc2n1
inactive: [1] 32.1% | [2] -2% | [3] 23.2% | [4] 11.6% | [5] 36.4% | [6] 40.4%

CN(C)Cc1cc(C(C)(C)C)cc(CN(C)C)c1O
inactive: [1] -4% | [2] -6.2% | [3] -13% | [4] -20.1% | [5] -36.4% | [6] -0.05%

Cc1ccc(I)c(C)c1
inactive: [1] -40% | [2] -10% | [3] -39.4% | [4] -3.6% | [5] -1.15% | [6] -7.3%

COc1ccc(CCNC(=O)CC2CCN(C)CC2)cc1OC
inactive: [1] -1.05% | [2] -6.7% | [3] 10.2% | [4] -7.4% | [5] 15.2% | [6] -3.75%

O=C(c1ccccc1)c1cccnc1
inactive: [1] -10.6% | [2] -18.3% | [3] -17.4% | [4] -25.1% | [5] -45.2% | [6] -35.4%

Cn1cnc([N+](=O)[O-])c1Sc1n[nH]c(-c2ccc(Cl)cc2)n1
inactive: [1] -11.6% | [2] 1.7% | [3] -7.75% | [4] 21.4% | [5] 17.1% | [6] -6.05%

O=C(NCCSC(=O)Nc1ccccc1)Nc1ccccc1
inactive: [1] 0% | [2] 14.8% | [3] 5.25% | [4] -10% | [5] 29.1% | [6] 8.55%

CC(Cl)(CCl)C(=O)NCNC(=O)C(C)(Cl)CCl (stereo unspecified)
inactive: [1] 51.5% | [2] 3.8% | [3] 8.2% | [4] -19.1% | [5] 15.8% | [6] 28.2%

O=C1/C(=C\c2ccccc2)C2C3CCC(C3)C2/C1=C\c1ccccc1 (stereo unspecified)
inactive: [1] -3.55% | [2] 0.55% | [3] 4.6% | [4] -63.8% | [5] 11.1% | [6] -17.4%

CC1C2CC(CC2(C)O)C1(C)C (stereo unspecified)
inactive: [1] 8.45% | [2] -3.1% | [3] 3.35% | [4] 9.05% | [5] -3.3% | [6] -7.35%

COC(=O)C1(c2ccccc2)Cc2ccccc2-c2ccccc21 (stereo unspecified)
inactive: [1] -24.1% | [2] -9.5% | [3] -10.2% | [4] -16.3% | [5] 26.1% | [6] -17%

C[N+](C)(C[Si](C)(C)C)C1CCCCCCCCCCC1
inactive: [1] 11.4% | [2] 1.3% | [3] -8.8% | [4] -10.9% | [5] 14.1% | [6] 22.2%

CC1=CC(O)(Cc2ccccc2)CC(C)(C)C1 (stereo unspecified)
inactive: [1] 2.1% | [2] -36.2% | [3] -17.9% | [4] -0.9% | [5] -27.9% | [6] -28.9%

CCNC(=O)OCc1c(COC(=O)NCC)c(-c2ccc(Cl)c(Cl)c2)n2c1CCC2
inactive: [1] 27.4% | [2] 24.8% | [3] 35.4% | [4] 66.5% | [5] 10.4% | [6] 40.8%

c1ccc(-c2n[nH]c(-c3[nH]nc(-c4ccccc4)c3-c3ccccc3)c2-c2ccccc2)cc1
inactive: [1] -12.2% | [2] 15.3% | [3] -12% | [4] 5.15% | [5] 7.35% | [6] 8.2%
